# From PubChem
# The list is not random: actives were taken first. Their share in the collection is about 3.4%.
# MITF primary: inhibitors of human MITF; inhibition, % at 2.6 µM; O75030; 650,000 tested, 0.91% active; AlphaScreen MITF homodimerization, bead proximity signal; AID 1259374; in the data active means inhibition above about 50%;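 further: 0% = vehicle wells with protein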
# GPR151 ag: activators of human GPR151; Q8TDV0; PathHunter beta-arrestin GPR151 cells, luminescence; activation, % at 11.2 µM; 650,000 tested, 1% active; in the data active means activation above about 4.9%;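 further: 0% = median of compound wells and 100% = cells with positive control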
# TEAD-YAP block: TEAD-YAP interaction inhibition; 640,000 tested, 1.4% active; AID 1259422; inhibition, % at 9.12 µM; HEK-TIYL cells, TEAD-Gal4/YAP UAS-luciferase luminescence; in the data active means inhibition above about 32%;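 further: 0% = median of test compound wells and 100% = reference inhibitor wells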
# FBW7 act: human FBW7 E3 ligase activation, primary screen; Q969H0; AlphaScreen FBW7–phospho-cyclin E peptide binding, activator screen; normalized activity (activation), % at 26.1 µM; 650,000 tested, 0.13% active; in the data active means normalized activity above about 1.9%;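 further: purified mutant Fbw7 with reduced substrate affinity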
# Target sequence (Q969H0 whole entry, looked up): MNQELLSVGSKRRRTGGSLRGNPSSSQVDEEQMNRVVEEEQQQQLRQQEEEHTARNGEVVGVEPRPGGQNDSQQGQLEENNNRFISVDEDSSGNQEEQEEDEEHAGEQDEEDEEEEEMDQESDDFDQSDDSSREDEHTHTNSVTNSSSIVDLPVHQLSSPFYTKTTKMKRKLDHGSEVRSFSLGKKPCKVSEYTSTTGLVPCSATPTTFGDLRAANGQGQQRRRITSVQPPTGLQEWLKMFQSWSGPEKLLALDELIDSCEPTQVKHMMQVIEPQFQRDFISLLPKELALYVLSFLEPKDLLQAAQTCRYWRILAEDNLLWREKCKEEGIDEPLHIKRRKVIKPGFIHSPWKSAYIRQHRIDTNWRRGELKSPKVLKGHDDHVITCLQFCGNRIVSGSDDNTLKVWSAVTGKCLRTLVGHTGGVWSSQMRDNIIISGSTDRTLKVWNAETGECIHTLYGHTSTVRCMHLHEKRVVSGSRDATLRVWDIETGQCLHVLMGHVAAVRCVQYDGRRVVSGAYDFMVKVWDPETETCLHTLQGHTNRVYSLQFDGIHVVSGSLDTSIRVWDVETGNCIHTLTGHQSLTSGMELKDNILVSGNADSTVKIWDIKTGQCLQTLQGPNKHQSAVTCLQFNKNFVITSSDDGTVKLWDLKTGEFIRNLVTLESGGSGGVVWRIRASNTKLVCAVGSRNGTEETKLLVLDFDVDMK
# Starred values were filed as active, the others as inactive.
SMILES,MITF primary,GPR151 ag,TEAD-YAP block,FBW7 act
Cc1ccc(/C=C2/SC(=S)N(Cc3cccnc3)C2=O)cc1,2,0,4,0
COC(=O)C1=C(C)Nc2ncnn2C1c1ccc(OC)c(Br)c1 (stereo unspecified),2,1,32*,0
CCOC(=O)C1CCCCN1Cc1ccc(O)cc1 (stereo unspecified),32,0,13,1
COCCCN1C(=O)c2[nH]nc(-c3ccccc3O)c2C1c1cccc(Cl)c1 (stereo unspecified),9,1,36*,0
CCOC(=O)c1cnc2c(C)c(C)ccc2c1NCc1ccco1,6,3,-10,0
CC(=O)c1cccc(-c2nc(NCCO)c3ncn(-c4ccsc4)c3n2)c1,19,-2,49*,0
NC(=S)N1N=CCC1(O)C(F)(F)F (stereo unspecified),36,-1,53*,0
CNC(=O)c1ccccc1Nc1cc(NC(=O)Cc2ccccc2F)ncc1C(F)(F)F,9,0,81*,0
CCn1c(-c2ccc(OC)cc2)csc1=Nc1ccc(NC(C)=O)cc1,1,3,65*,0
c1ccc(Oc2cccc(Oc3cccc(Oc4cccc(Oc5ccccc5)c4)c3)c2)cc1,-4,1,-6,0
COc1c(C)c2c(c(O)c1C/C=C(\C)CCC(=O)OCCN1CCOCC1)C(=O)OC2,-4,-2,48*,0
Oc1c(C(Nc2ccccn2)c2cccnc2)cc(Cl)c2cccnc12 (stereo unspecified),85*,0,58*,0
C[C@@H]1CN(C(=O)CCC2(Cc3ccc4ccccc4c3)CCC(=O)N2)C[C@H](C)O1 (stereo partly specified),-6,-1,4,0
O=S(=O)(NCCOc1ccc(Cl)cc1)c1ccc2ccccc2c1,-28,0,-1,0
Cc1nc2ccccc2n1CC1CCN(C(=O)Nc2ccccc2)CC1,43,1,-1,0
O=C(CNc1cccc2ccccc12)N/N=C/c1cc(Br)ccc1O,9,0,34*,0
COc1ccc(-c2nc(NCCN3CCOCC3)c3ncn(-c4ccccc4)c3n2)cc1,16,-1,47*,0
CN1CCN(c2nc(-c3ccc(Cl)cc3)c(S(C)(=O)=O)cc2C#N)CC1,8,1,7,0
COc1cc2[nH]c(=S)n(NC(=O)c3ccccc3)c(=O)c2cc1OC,3,-2,11,0
OC1CCN(c2cccc(-c3ccnc(Nc4ccc(-n5ccnn5)cc4)n3)c2)CC1,-3,0,37*,0
CCOC(=O)c1sc(N)c(C(=O)Nc2ccccc2OC)c1C,2,0,54*,0
COc1ccc(CSc2n[nH]c(C)n2)cc1Br,5,-1,34*,0
Cc1ccc2nc(-c3ccc(NC(=O)CSc4ncn[nH]4)cc3)sc2c1,4,-2,73*,0
COc1ccc(N2CCN(C3CCCN(C(=O)CCc4cccs4)C3)CC2)cc1 (stereo unspecified),3,4,2,0
c1coc(CNCc2cn[nH]c2-c2cccs2)c1,7,0,4,0
SMILES,MITF primary,GPR151 ag,TEAD-YAP block,FBW7 act
CC1=CC(C)(C)N(S(=O)(=O)c2ccc(C)cc2)c2c(C)cc(C)cc21,-9,0,36*,0
CCCOC(=O)C1=C(C)NC2=C(C(=O)CC(c3ccc(OC)c(OC)c3)C2)C1c1cccc(Br)c1 (stereo unspecified),-3,0,38*,0
Cc1cc2c(cc1C)NC(c1cc3c(cc1[N+](=O)[O-])OCO3)C1=C(CC(C)(C)CC1=O)N2 (stereo unspecified),4,-1,72*,0
CCCC(=O)N1CCN(c2ccc([N+](=O)[O-])cc2F)CC1C (stereo unspecified),-3,-1,0,0
COc1cc(C(=O)Nc2ccccc2C(=O)Nc2ccccc2)cc(OC)c1OC,-8,1,53*,0
O=C(O)/C=C/c1ccc2ccccc2n1,-11,0,-12,0
COc1cc(NS(=O)(=O)c2ccc(-c3cc(C)no3)cc2)cc(OC)c1,-1,1,61*,0
CC(=O)Nc1ccc(NC(=O)CN2CCN(C)CC2)cc1,2,-1,-24,1
CC(C)(C)OC(=O)N1CCC(Nc2ccnc(Cl)n2)CC1,5,1,35*,0
O=C(N/N=C\c1cc(Br)ccc1O)c1ccccn1,58*,2,-23,-1
CCOCCCNC(=O)/C(C#N)=C/c1c(Oc2ccc(C)cc2)nc2c(C)cccn2c1=O,10,0,19,0
Cc1cc2nc(-c3ccc[nH]c3=O)[nH]c2cc1C,-11,-11,86*,0
O=C1CCCC2=C1C(c1ccc(Cl)c(Cl)c1)Nc1ccc(C(=O)c3ccccc3)cc1N2 (stereo unspecified),4,0,50*,0
O=C(N/N=C/c1ccc(Cl)c([N+](=O)[O-])c1)c1ccc(Br)cc1,18,0,-9,0
CC(C)C1=CC23CCC4C(C)(C(=O)O)CCCC4(C)C2CC1C1C(=O)N(c2ccccc2O)C(=O)C13 (stereo unspecified),7,1,-7,0
Cc1cc(C=C2C(=O)c3ccccc3C2=O)c(C)n1-c1cc(C(=O)O)cc(C(=O)O)c1,64*,1,0,0
COc1cccc(/C=N/NC(=O)C(=O)Nc2ccccc2OC(F)(F)C(F)F)c1O,0,4,65*,0
COCC(C)NC(=O)c1cc2nc(-c3ccco3)cc(C(F)(F)F)n2n1 (stereo unspecified),-6,0,-2,0
CCN(c1cccc(C)c1)C(C(=O)Nc1ccc(C(C)C)cc1)c1ccccc1 (stereo unspecified),-3,0,-1,0
CN1CCN(CC(=O)Nc2ccc(C(=O)N3CCCC3)cc2)CC1,34,-1,5,1
COc1ccc(CCNC(=O)CSc2nc3ccccc3c(=O)n2CCc2ccc(OC)c(OC)c2)cc1OC,-4,0,6,0
Cc1cc(NCCN2CCOCC2)nc(-c2cccc(N)c2)n1,8,1,2,0
CC(=O)NC(c1cccc(Cl)c1)c1cc(Cl)c2cccnc2c1O (stereo unspecified),19,0,36*,-1
CCOc1ccc(NC(=O)c2sc3ncnc(N4CCN(c5ccccc5F)CC4)c3c2C)cc1,13,0,-6,0
CCCCN(C)C(=O)c1sc2ncn(CC(=O)N3CC(C)CC(C)C3)c(=O)c2c1C (stereo unspecified),4,1,10,0
SMILES,MITF primary,GPR151 ag,TEAD-YAP block,FBW7 act
Cc1ccc(S(=O)(=O)NCc2ccc3[nH]c4c(c3c2)CCCC4)cc1,-4,1,-2,0
O=C(CN1CCOCC1)N/N=C/c1c(O)ccc2ccccc12,18,0,36*,-2
Cn1cc(-c2ccc(Nc3ncc4ccc(-c5cnn(CCN6CCOCC6)c5)cc4n3)cc2)cn1,3,0,51*,0
C/C(=N\NC(=O)c1ccncc1)c1ccc(I)cc1,6,-1,-20,0
O=C1C(=O)N(Cc2cccc3ccccc23)c2ccc([N+](=O)[O-])cc21,15,-1,35*,0
COc1cccc(/C(C)=N/NC(=O)c2cc(-c3ccncc3)nc3ccccc23)c1,0,-1,49*,0
Cc1[nH]c2ccc(-c3nnc(SCC(=O)Nc4cccc([N+](=O)[O-])c4)n3Cc3ccccc3)cc2c1C,-6,0,1,0
CC(=O)N(C1=C(N(C)C)C(=O)c2ccccc2C1=O)c1cc(C)cc(C)c1,13,-3,85*,0
